Experimental data taken from PubChem BioAssay (NCI).
The panel holds about 83,000 compounds, 20% with a hit somewhere; the sample as a whole holds those more often.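 Interpretation: 100, growth as untreated; towards 0, rising growth inhibition; 0, no net growth; 0 to -100, cell death. Compounds scoring below 10 were considered active.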 A number with no mark means an inactive call. Activity calls are given as the source filed them.

These molecules were tested on SK-MEL-2 melanoma (assay: NCI-60 one-dose screen, 48 h (100 = growth as untreated, 0 = no growth, -100 = all killed)). Conditions: 10 µM.
Method: Growth inhibition of the SK-MEL-2 human tumor cell line is measured as a screen for anti-cancer activity. Cells are grown in 96 well plates and exposed to the test compound for 48 hours. Compounds are tested at a single concentration, which is 10^-5 M for most compounds. The reported endpoint is percent growth (GI% or GIPRCNT), where numbers from 0 - 100% represent growth inhibition, and numbers from -100% - 0 represent cell death. For example, a value of 40 represents 60% growth inhibition. A value of 0 means no net growth occurred over the course of the experiment. A value of -40 indicates 40% of cells at the beginning of the experiment died by the end of the experiment. A value of -100 means all cells are dead at the end of the experiment.
NCI-60 Human Tumor Cell Lines Screen was performed using the standard one-dose NCI protocol, which is described in more detail at https://dtp.cancer.gov/discovery_development/nci-60/default.htm.
Compounds with GIPRCNT values below 10 were considered active. Activity score was based on GIPRCNT using the following formula: […]
Score is 0 for GIPRCNT values of 100 or above, 50 for GIPRCNT values of 0, and 100 for GIPRCNT values of -100.

SMILES	growth
C[C@@H]1C(=O)N(C[C@H](Cc2ccccc2)NC(=O)OCc2ccccc2)[C@]1(Cc1ccccc1)C(=O)OCc1ccccc1	42.9%
O=S(=O)(NCl)c1ccccc1	109%
CCN(CC)CC(O)Cc1ccc(OC)cc1 (stereo not given)	96%
O=C1/C(=C/c2ccc([N+](=O)[O-])s2)Oc2ccc(Cl)cc21	-53.7% (active)
NC(=O)C12C(=O)NC(=O)C1(C(=O)O)C21CCCC1 (stereo not given)	108%
Oc1cc(O)c(Br)cc1Br	96.6%
Nc1cc2c(cc1Cl)-c1ccc(Cl)cc1C2=O	95.7%
COC(=O)c1ccc(Cn2ccc(=O)[nH]c2=O)cc1	100%
Cc1nc2sccn2c1-c1csc(Nc2cccc(Cl)c2C)n1	43.8%
CC(C)/C(=N/O)c1ccccc1	101%
CCOC(=O)c1c(C)n(-c2ccc(Cl)cc2)c2ccc(OC(=O)/C=C/c3ccccc3)cc12	64.2%
Cc1cc(C)c(/C=C2\C(=O)Nc3ccc(NC(=O)CCCCCCC(=O)NO)cc32)[nH]1	-5.24% (active)
O=[N+]([O-])C1CC2C=CC1C2 (stereo not given)	92.8%
CCOC(=O)c1cc2c(n1Cc1cc(OC)cc(OC)c1)-c1oncc1CC2	26.7%
Cc1ccc(S(=O)(=O)N2CCc3ccccc3CC2)cc1	80.9%
CCN(CC)CC(O)CNc1ccnc2cc(Cl)c(Cl)cc12 (stereo not given)	108%
C=CCn1c(C)nc2cc(Nc3nc(Nc4ccc5nc(C)n(CC=C)c5c4)c4ccccc4n3)ccc21	-84.1% (active)
Nc1cc(O)cc(O)c1	98.7%
NC1CCC(Nc2nc(NCc3ccc(-c4ccccc4O)nc3)c3ncn(C4CCCC4)c3n2)CC1 (stereo not given)	-81.4% (active)
CCCN(CCC)CCCNC(=O)c1cc2c(-c3ccc(OC)c(OC)c3)nn(C)c2s1	-31.3% (active)

SMILES	growth
CCCCOCC(=O)NC(NP(=O)(N(C)C)N(C)C)C(Cl)(Cl)Cl (stereo not given)	107%
Cn1c([N+](=O)[O-])cnc1C=C1C(=O)c2ccccc2C1=O	1.67% (active)
COc1cc(-c2cc(/C=C/C(C)=O)[nH]n2)cc(OC)c1OC	87.2%
CCCCCCCCCCN=C(c1ccc(N(C)C)cc1)c1ccc(N(C)C)cc1	23.3%
N#Cc1c2c([nH]c(=O)c1C(N)=O)CCCCC2	98.7%
CN(C)Cc1cccs1	103%
CC(C)C(C)C(N)C(=O)O (stereo not given)	101%
Nc1c(CNCc2nnn(Cc3ccccc3)c2N)nnn1Cc1ccccc1	103%
O=C(Nc1cccc([N+](=O)[O-])c1)NN1CCCCCC1	105%
CCN(CC)c1ccc(/C=C/C2=[N+](C)c3ccccc3C2(C)C)c(C)c1	-12.7% (active)
Cn1c([N+](=O)[O-])cnc1/C=C1\Oc2ccc(Br)cc2C1=O	-49% (active)
Nc1c(C(=O)Nc2ccccc2F)sc2nc3c(cc12)C(=O)CCC3	42.6%
COc1ccc(C2C=C(c3ccc(Cl)cc3)N=C3SC=CN32)c(Br)c1 (stereo not given)	85.3%
CCCCCCCCCCCC(c1ccccc1)N(C)C (stereo not given)	116%
CCc1ccc(-c2nnc(COc3ccc(-c4nc5ccccc5[nH]4)cc3OC)o2)cc1	96.7%
COc1ccc2c(c1)/C(=C/c1cc(OC)c(OC)c(OC)c1)C(=O)N2C	24.3%
Cc1ccc2nc(-c3ccc(OCC(=O)N=Nc4c(O)[nH]c5ccccc45)cc3)[nH]c2c1	104%
CCOc1nc(-c2ccccc2)cc2c(O)c(C(=O)NCCCO)[nH]c(=O)c12	92.7%
N=C(N)c1ccc(-c2ccc(-c3cccs3)s2)nc1	97.8%
COc1cc(C2C=C(c3ccc(Cl)cc3)N=C3SC(C)=CN32)cc(OC)c1OC (stereo not given)	102%
